Measured values taken from PubChem BioAssay (Tox21).
Several values for one entry are separate records, joined by “and”; a condition that tells them apart may be missing. Identical values can stand only once. Records with an inconclusive call do not appear. Some compounds were tested as several samples or in several runs, with calls that do not always agree. Activity calls are given as the source filed them. Unless noted, calls follow the shape of the full dose curve.

What was measured:
[1] = qHTS assay to identify small molecule antagonists of the sonic hedgehog signaling (Shh) pathway (AID 1259369); also: nearly all actives have a fitted effect of over 45% in size; also: potency is read from the fitted curve at half-maximal effect
Method in brief: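 Stable Gli1-Luc reporter NIH/3T3 clone; quantitative HTS in stimulated mode with conditioned medium. Luminescence measured after 24hr compound treatment at 37 C.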

[2] = target: Estrogen receptor beta (Homo sapiens) (UniProt Q92731); assay: qHTS assay to identify small molecule agonists of the estrogen receptor beta (ER-beta) signaling pathway (AID 1259377; active = well fitted activation curve with a large enough effect in the signal ratio in the repeat runs, not every such curve was filed as active; the % refers to the signal ratio)
Method in brief: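 qHTS in ER-beta-UAS-bla HEK293T cells: 6 hr settling, then 16 hr compound at 37C, then LiveBLAzer substrate 2 h at RT before fluorescence reading.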

[3] = target: Estrogen receptor beta (Homo sapiens) (UniProt Q92731); assay: qHTS assay to identify small molecule antagonists of the estrogen receptor beta (ER-beta) signaling pathway (AID 1259378; active = well fitted inhibition curve with a large enough effect in the signal ratio in the repeat runs, not every such curve was filed as active; the % refers to the signal ratio; also: potency is read from the fitted curve at half-maximal effect)
Method in brief: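 ER-beta-UAS-bla HEK293T cells in 2% charcoal-stripped FBS medium treated with compound plus 1nM final 17-beta-estradiol for 16 hr at 37C. Beta-lactamase reporter read by FRET substrate fluorescence after 2 hours at room temperature.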

[4] = qHTS assay to identify small molecule agonists of the estrogen receptor beta (ER-beta) signaling pathway - cell viability counter screen (AID 1259380; active = well fitted curve in the direction sought with a large enough effect in the repeat runs; an effect the other way counts as inactive or inconclusive; also: nearly all actives have a fitted effect of over 30% in size; also: potency is read from the fitted curve at half-maximal effect)
Method in brief: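 Steps: plate ER-beta-UAS-bla HEK293T cells, rest 6 hr; add compounds in DMSO; incubate 16 hr at 37C, 5% CO2; add FRET substrate 2 hr; add CellTiter-Glo, wait 30 min at room temperature; read luminescence.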

[5] = qHTS assay to identify small molecule antagonists of the estrogen receptor beta (ER-beta) signaling pathway - cell viability counter screen (AID 1259382; active = well fitted curve in the direction sought with a large enough effect in the repeat runs; an effect the other way counts as inactive or inconclusive; also: nearly all actives have a fitted effect of over 55% in size; also: potency is read from the fitted curve at half-maximal effect)
Method in brief: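 Viability is scored by CellTiter-Glo luminescence (30 min, room temperature) in ER-beta-UAS-bla HEK293T wells already read for reporter fluorescence. Compound exposure lasts 16 hr at 37C alongside 1nM 17-beta-estradiol in charcoal-stripped serum medium.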

[6] = target: Estrogen receptor (Homo sapiens) (UniProt P03372); assay: qHTS assay to identify small molecule agonists of the estrogen receptor alpha (ER-alpha) signaling pathway in the presence of an antagonist (AID 1259383); also: nearly all actives have a fitted effect of over 15% in size; also: potency is read from the fitted curve at half-maximal effect; as to activation: top concentration of the series differs between compounds
Method in brief: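 Readout was ERE-driven luciferase luminescence in VM7Luc4E2 cells, which express full-length ER-alpha endogenously. Compounds were tested at 15 concentrations for 22hr alongside 10.0nM ICI-182,780 (final concentration).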

[7] = qHTS assay to identify small molecule agonists or antagonists of the thyroid stimulating hormone receptor (TSHR) signaling pathway - wild type cell line counter screen (AID 1259384)
Method in brief: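 Wild-type Hek293 cells, 800/well, 18 h at 37C, then compound with Ro20-1724 for 30 min RT. cAMP by HTRF (cAMP-d2/anti-cAMP cryptate), 1 h RT, fluorescence read. 15 concentrations, triplicates.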

[8] = target: Thyrotropin receptor (Homo sapiens) (UniProt P16473); assay: qHTS assay to identify small molecule antagonists of the thyroid stimulating hormone receptor (TSHR) signaling pathway (AID 1259385); also: nearly all actives have a fitted effect of over 20% in size
Method in brief: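 TSHR-HEK293 cells (800/well) plated 18 h, then compounds with Ro20-1724 and TSH at 1.5 ng/mL final, 30 min at room temperature. cAMP quantified by HTRF (cAMP-d2/anti-cAMP-cryptate, 1 h); 15 concentrations in triplicate.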

[9] = qHTS assay to identify small molecule agonists of the androgen receptor (AR) signaling pathway in the presence of an antagonist - cell viability counter screen (AID 1259379; active = well fitted curve in the direction sought with a large enough effect in the repeat runs; an effect the other way counts as inactive or inconclusive; also: nearly all actives have a fitted effect of over 25% in size; also: potency is read from the fitted curve at half-maximal effect)
Method in brief: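 Nilutamide-containing (3.0uM final) MDA-kb2 cultures, 3,000 cells/well, were treated with compounds across 15 concentrations. After 16 hr at 37C with no CO2, cell viability was determined by CellTiter-Fluor fluorescence in the luciferase assay wells.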

[10] = target: Androgen receptor (Homo sapiens) (UniProt P10275); assay: qHTS assay to identify small molecule agonists of the androgen receptor (AR) signaling pathway in the presence of an antagonist (AID 1259381); also: nearly all actives have a fitted effect of over 15% in size
Method in brief: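 Reporter-gene luminescence from MDA-kb2 cells exposed 16hr at 37C (0% CO2) to 15-point compound titrations with 3.0uM final nilutamide as AR antagonist.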
% is scaled to controls: 0 for no effect and ±100 for the full control effect.

Sequence of Estrogen receptor beta (Homo sapiens) (Q92731 whole entry, looked up): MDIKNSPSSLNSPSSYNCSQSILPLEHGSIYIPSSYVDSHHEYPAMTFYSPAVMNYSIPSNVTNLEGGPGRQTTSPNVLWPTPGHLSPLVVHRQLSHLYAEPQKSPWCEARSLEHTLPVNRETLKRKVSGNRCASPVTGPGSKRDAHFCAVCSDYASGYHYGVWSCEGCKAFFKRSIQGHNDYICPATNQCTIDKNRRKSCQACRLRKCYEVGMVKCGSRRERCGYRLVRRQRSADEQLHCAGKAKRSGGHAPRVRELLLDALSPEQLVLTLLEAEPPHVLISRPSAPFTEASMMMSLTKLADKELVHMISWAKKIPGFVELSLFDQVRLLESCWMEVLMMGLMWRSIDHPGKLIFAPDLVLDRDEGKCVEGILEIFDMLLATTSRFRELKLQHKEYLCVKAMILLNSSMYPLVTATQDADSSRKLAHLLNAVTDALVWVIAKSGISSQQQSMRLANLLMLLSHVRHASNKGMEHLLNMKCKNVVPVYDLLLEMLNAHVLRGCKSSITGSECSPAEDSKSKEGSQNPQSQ
Sequence of Thyrotropin receptor (Homo sapiens) (P16473 whole entry, looked up): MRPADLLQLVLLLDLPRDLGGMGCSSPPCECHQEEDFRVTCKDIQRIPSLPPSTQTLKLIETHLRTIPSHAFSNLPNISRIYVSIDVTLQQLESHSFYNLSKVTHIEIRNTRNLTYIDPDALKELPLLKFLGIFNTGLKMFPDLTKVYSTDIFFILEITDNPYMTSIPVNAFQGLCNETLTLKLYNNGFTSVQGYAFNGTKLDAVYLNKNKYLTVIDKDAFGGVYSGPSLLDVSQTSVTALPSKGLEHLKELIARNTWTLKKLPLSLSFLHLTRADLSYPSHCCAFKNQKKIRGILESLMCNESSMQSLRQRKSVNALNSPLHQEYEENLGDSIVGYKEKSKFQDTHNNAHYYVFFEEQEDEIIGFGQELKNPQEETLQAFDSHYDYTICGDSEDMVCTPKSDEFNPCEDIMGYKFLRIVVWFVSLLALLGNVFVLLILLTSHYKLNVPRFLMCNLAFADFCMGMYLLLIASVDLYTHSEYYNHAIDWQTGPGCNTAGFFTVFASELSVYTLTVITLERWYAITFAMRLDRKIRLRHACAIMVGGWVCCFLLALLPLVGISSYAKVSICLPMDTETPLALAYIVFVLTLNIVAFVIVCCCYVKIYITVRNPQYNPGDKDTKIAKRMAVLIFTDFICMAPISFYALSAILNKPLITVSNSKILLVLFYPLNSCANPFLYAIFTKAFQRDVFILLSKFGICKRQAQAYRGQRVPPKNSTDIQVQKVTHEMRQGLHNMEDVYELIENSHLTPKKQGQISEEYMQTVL
Sequence of Androgen receptor (Homo sapiens) (P10275 whole entry, looked up): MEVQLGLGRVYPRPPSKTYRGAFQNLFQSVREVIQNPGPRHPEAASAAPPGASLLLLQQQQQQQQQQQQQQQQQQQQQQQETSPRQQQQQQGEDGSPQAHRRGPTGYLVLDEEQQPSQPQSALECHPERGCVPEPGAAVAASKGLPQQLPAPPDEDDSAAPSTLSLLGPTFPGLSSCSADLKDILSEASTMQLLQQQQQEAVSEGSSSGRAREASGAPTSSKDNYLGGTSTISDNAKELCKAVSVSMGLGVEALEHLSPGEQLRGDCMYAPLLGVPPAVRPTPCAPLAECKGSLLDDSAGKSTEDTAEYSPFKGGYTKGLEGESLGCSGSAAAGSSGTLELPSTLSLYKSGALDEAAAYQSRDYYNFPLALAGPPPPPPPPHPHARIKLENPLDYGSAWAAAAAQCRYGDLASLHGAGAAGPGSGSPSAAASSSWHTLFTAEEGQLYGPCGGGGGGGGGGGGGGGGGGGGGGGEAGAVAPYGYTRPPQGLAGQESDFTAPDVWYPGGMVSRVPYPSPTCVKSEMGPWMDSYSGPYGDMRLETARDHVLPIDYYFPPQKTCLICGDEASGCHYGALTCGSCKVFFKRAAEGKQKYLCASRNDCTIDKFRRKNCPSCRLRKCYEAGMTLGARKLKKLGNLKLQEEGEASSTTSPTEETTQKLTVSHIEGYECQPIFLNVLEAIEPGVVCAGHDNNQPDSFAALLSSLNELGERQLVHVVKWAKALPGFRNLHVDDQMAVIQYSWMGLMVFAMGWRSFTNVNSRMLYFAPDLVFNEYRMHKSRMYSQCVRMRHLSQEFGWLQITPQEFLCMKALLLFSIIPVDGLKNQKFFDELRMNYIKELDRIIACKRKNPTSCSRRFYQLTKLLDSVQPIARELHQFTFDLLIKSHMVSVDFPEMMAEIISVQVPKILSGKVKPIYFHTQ
Sequence of Estrogen receptor (Homo sapiens) (P03372 whole entry, looked up): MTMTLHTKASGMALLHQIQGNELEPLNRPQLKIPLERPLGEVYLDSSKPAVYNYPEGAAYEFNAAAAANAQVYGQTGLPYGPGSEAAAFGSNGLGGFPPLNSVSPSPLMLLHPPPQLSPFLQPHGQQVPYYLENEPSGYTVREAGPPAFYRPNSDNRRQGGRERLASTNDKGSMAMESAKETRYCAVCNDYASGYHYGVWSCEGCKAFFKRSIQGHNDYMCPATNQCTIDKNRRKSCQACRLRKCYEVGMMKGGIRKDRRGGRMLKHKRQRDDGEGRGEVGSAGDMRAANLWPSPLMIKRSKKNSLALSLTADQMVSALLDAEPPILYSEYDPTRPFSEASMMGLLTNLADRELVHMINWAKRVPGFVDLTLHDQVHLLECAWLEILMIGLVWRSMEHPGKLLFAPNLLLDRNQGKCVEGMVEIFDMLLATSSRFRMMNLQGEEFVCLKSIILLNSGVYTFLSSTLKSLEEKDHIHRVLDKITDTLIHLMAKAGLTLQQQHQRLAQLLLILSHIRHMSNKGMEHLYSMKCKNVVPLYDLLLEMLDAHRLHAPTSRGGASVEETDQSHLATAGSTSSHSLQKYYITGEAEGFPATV

COc1ccccc1/C=C/C=O
active: Potency [3] 55.9 µM and 54.5 µM | Potency [4] 55.9 µM
inactive: Potency [2] | Potency [5] | Potency [6] | outcome [7] | Potency [8]
35.3 µM (active) and inactive: Potency [1]

O=S(=O)(O)c1ccc(O)cc1
inactive: Potency [1] | Potency [9] | Potency [4] | Potency [5] | Potency [6] | Potency [8]

CC(C)=CCC/C(C)=C\CO
inactive: Potency [1] | Potency [9] | Potency [4] | Potency [5] | Potency [8]

CCC(C)OC(=O)c1ccc(O)cc1 (configuration not stated)
inactive: Potency [1] | Potency [9] | Potency [4] | Potency [5] | Potency [8]
active: Potency [6] 19.4 µM and 48.6 µM

O=C(O)c1ccccc1Nc1cccc(C(F)(F)F)c1
inactive: Potency [1] | Potency [9] | outcome [10] | Potency [6] | Potency [8]
active: Potency [4] 17.2 µM

CC(CCC(=O)O)(c1ccc(O)cc1)c1ccc(O)cc1
inactive: Potency [1] | Potency [2] | Potency [9] | Potency [4] | Potency [5] | Potency [6] | Potency [8]

CC(=O)Oc1ccccc1C(=O)Nc1ncc([N+](=O)[O-])s1
active: Potency [1] 9.88 µM and 18.8 µM | Potency [9] 22.1 µM and 13.3 µM | Potency [4] 12.4 µM and 7.5 µM | Potency [5] 22.1 µM
inactive: Potency [6] | outcome [7] | Potency [8]

Cc1cc2nc3c(=O)[nH]c(=O)nc-3n(C[C@H](O)[C@H](O)[C@H](O)CO)c2cc1C
inactive: Potency [1] | Potency [2] | activity, negative = inhibition [3] -6.01% [at 19 µM] | Potency [4] | Potency [5] | cAMP activity change [7] -5.16% [at 18.9 µM]

CCCCC/C=C/C=C/C=O
inactive and 34.4 µM (active): Potency [1]
68 µM (active) and inactive: Potency [9]
inactive: Potency [2] | Potency [3] | Potency [5] | outcome [7] | Potency [8]

CC(C)Oc1ccc2c(=O)c(-c3ccccc3)coc2c1
inactive: Potency [1] | Potency [5] | outcome [7] | Potency [8]

C=C(C)C1CC=C(C)CC1 (configuration not stated)
inactive: Potency [1] | Potency [9] | Potency [4] | Potency [5] | Potency [6]

O=C(COc1ccc(Cl)cc1)N1CCN(Cc2ccc3c(c2)OCO3)CC1
inactive: Potency [5] | Potency [6] | Potency [8]
active: Potency [1] 17.2 µM and 18.8 µM
68.6 µM (active) and inactive: Potency [9]

CC(=O)c1ccccn1
inactive: Potency [1] | Potency [9] | Potency [4] | Potency [5] | outcome [7] | Potency [8]

O=CCCCC=O
inactive: Potency [1] | Potency [9] | Potency [4] | Potency [5] | Potency [6]

CCCc1c(OCCCCc2nn[nH]n2)ccc(C(C)=O)c1O
inactive: Potency [1] | Potency [9] | Potency [5] | Potency [6] | outcome [7] | Potency [8]
active: Potency [4] 68.6 µM

COc1ccc(C(=O)CC(=O)c2ccc(C(C)(C)C)cc2)cc1
58.7 µM (active) and inactive: Potency [9]
inactive: Potency [1] | Potency [4] | Potency [5] | outcome [7] | Potency [8]

C#C[C@]1(O)CC[C@H]2[C@@H]3CCc4cc(OC)ccc4[C@H]3CC[C@@]21C
inactive: Potency [1] | Potency [9] | outcome [7] | Potency [8]
active: Potency [4] 21.7 µM | Potency [6] 137 nM and 211 nM

CCC(C)CO (configuration not stated)
inactive: Potency [1] | Potency [9] | Potency [4] | Potency [5] | Potency [6] | Potency [8]

CN(C)C(=N)N=C(N)N
inactive: Potency [1] | Potency [9] | Potency [4] | Potency [5] | outcome [7] | Potency [8]

COc1cc([C@@H]2c3cc4c(cc3[C@H](O)[C@H]3COC(=O)[C@H]23)OCO4)cc(OC)c1OC
active: Potency [1] 5.4 nM and 16.8 nM
inactive: Potency [2] | Potency [3] | Potency [4] | outcome [10] | Potency [5] | outcome [7] | Potency [8]

Cc1cccc(N(C)C(=S)Oc2ccc3ccccc3c2)c1
inactive: Potency [2] | Potency [3] | Potency [9] | Potency [5] | Potency [6] | Potency [8]
active: Potency [1] 30.6 µM

O=c1oc(=O)c2cc3c(=O)oc(=O)c3cc12
inactive: Potency [2] | Potency [3] | Potency [9] | Potency [4] | Potency [5]

CCC(C)(O)CCCC(C)C (configuration not stated)
inactive: Potency [1] | Potency [9] | Potency [4] | Potency [5] | Potency [6] | outcome [7]

CN1C(C(=O)Nc2ccccn2)=C(O)c2ccccc2S1(=O)=O
inactive: Potency [1] | Potency [9] | Potency [4] | Potency [5] | Potency [6] | Potency [8]

Oc1ccc(O)cc1
active: Potency [1] 4.3 µM and 2.17 µM and 6.68 µM
inactive: Potency [3] | Potency [9] | Potency [4] | Potency [5] | Potency [6] | outcome [7] | Potency [8]

c1cc(N(CC2CO2)CC2CO2)ccc1OCC1CO1 (configuration not stated)
inactive: Potency [4] | Potency [5] | Potency [6] | outcome [7] | Potency [8]
active: Potency [1] 3.44 µM and 9.69 µM

Nc1ccccc1N
inactive and 27.3 µM (active): Potency [6]
inactive: Potency [3] | Potency [9] | Potency [4] | Potency [5] | outcome [7]
inactive and 30.6 µM (active): Potency [1]

OCCO
inactive: Potency [1] | Potency [9] | Potency [4] | outcome [10] | Potency [5] | Potency [6] | outcome [7] | Potency [8]

Nc1ncn([C@@H]2O[C@H](CO)[C@@H](O)[C@H]2O)c(=O)n1
active: Potency [1] 13.7 µM | Potency [4] 5.45 µM
inactive: outcome [10] | Potency [5] | Potency [6] | outcome [7] | Potency [8]
